ELG1 repair inh – qHTS screen for small molecules that inhibit ELG1-dependent DNA repair in human embryonic kidney (HEK293T) cells expressing luciferase-tagged ELG1. HEK293T ELG1-luciferase reporter, luminescence, 16 h; DNA damage induced by 5-fluorouridine. Potency, µM (highest dose often 46.1 µM), without a hit: top-dose activity change, negative = inhibition, hits mostly inhibitors. 2.3% of 330,000 active; further: potency means the concentration at half of the fitted maximal effect; nearly all actives have a fitted effect of over 55% in size
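Luminescence from the luciferase reporter, measured 30 min after ONE-Glo reagent at room temperature, was the read-out. Beforehand, 2,000 cells per well were exposed for 16 hr at 37 °C to 5-fluorouridine together with compound or vehicle.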
DT40 TDP1 CPT – qHTS for Inhibitors of human tyrosyl-DNA phosphodiesterase 1 (TDP1): qHTS in cells in presence of CPT; chicken DT40 Tdp1-/-;hTDP1 cells + 20 nM CPT, ATP luminescence, 48 h; Potency, µM (series often up to 46.2 µM), for inactives: at the top dose activity change, negative = growth inhibition, most hits filed as inhibitors; 12% of 420,000 active; AID 686979, 2013; further: potency means the concentration at half of the fitted maximal effect; nearly all actives have a fitted effect of over 55% in size
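Chicken DT40 Tdp1-/- cells stably complemented with human TDP1 were seeded at 400 cells/well in medium containing 20 nM camptothecin, exposed to pin-transferred compounds, and grown at 37 °C for at least 48 hr. Viability was read as ATP luminescence.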
DT40 TDP1 no CPT – qHTS for Inhibitors of human tyrosyl-DNA phosphodiesterase 1 (TDP1): qHTS in cells in absence of CPT | DT40 Tdp1-/- hTDP1 cells, no CPT, ATP luminescence, 48 h | Potency, µM (highest dose often 46.2 µM), for the others: at the top dose activity change, negative = growth inhibition, hits mostly inhibitors | 15% of 420,000 active | AID 686978, 2013; further: potency means the concentration at half of the fitted maximal effect; nearly all actives have a fitted effect of over 55% in size
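Growth kinetics read by CellTiter-Glo luminescence after ≥48 hr at 37 °C. Cells: DT40 Tdp1-/- stably carrying human TDP1, 400 per well, compound exposure in the absence of CPT (DMSO vehicle).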
HT1080 IDH1KD tx – qHTS for induction of synthetic lethality in tumor cells producing 2HG: qHTS for the HT-1080-IDH1KD cell line; Potency, µM (highest dose often 46.1 µM), for the others: at the highest dose activity, negative = toxicity, most hits filed as cytotoxic; 2% of 360,000 active; HT-1080 IDH1 knockdown viability, ATP luminescence, 48 h;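 further: potency means the concentration at half of the fitted maximal effect; 0% = DMSO wells and -100% = cell-free medium wells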
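Cytotoxicity counter-line: IDH1KD HT-1080, 48 h, CellTiter-Glo. Curves classed by r2, magnitude and activity.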
HT1080NT lethal – qHTS for induction of synthetic lethality in tumor cells producing 2HG: qHTS for the HT-1080-NT fibrosarcoma cell line | Potency, µM (highest dose often 46.1 µM), for inactives: top-dose activity, negative = less viability, hits mostly cytotoxic | HT-1080-NT fibrosarcoma viability, CellTiter-Glo ATP luminescence, 48 h | 1.6% of 360,000 active | AID 686970, 2013;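 further: NT is the 2HG producing partner of a matched IDH1 knockdown line; potency means the concentration at half of the fitted maximal effect; 0% = DMSO-treated cells and -100% = media-only wells without cells; nearly all actives have a fitted effect of over 55% in size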
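HT-1080-NT fibrosarcoma cells (2HG-overproducing), 750 cells/well in RPMI with 5% FBS, dosed after 2 h and incubated 48 h at 37C. CellTiter-Glo luminescence normalized to DMSO and no-cell wells; concentration-response curves fitted and classed.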
IL-1B inflam inh – qHTS for Inhibitors of Inflammasome Signaling: IL-1-beta AlphaLISA Primary Screen. THP-1 LPS/ATP IL-1B secretion, AlphaLISA, 16 h; active compounds read low. activity change, % at 57.5 µM. 4.7% of 360,000 active; in the data active means activity change below about -50%; inconclusive means mostly about -30% to -49%
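Secreted IL-1B measured by AlphaLISA bead assay after 16 h compound exposure of THP-1 cells; compounds (final up to 57.5 uM) added 1 h before LPS (250 ng/mL) and ATP (1.25 mM) stimulation; lower signal means less secretion.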
* = called active by the depositor; u = inconclusive; x = not tested or not shown; [ ] = another dose, or the depositor's remark. Hits are enriched below; roughly 19% of the tested compounds scored in any of these assays. Unless noted, the call rests on the fitted dose curve; in most records, active means well fitted curve in the direction sought with a large enough effect; inconclusive means small, poorly fitted or top-dose-only effect, or another doubt; inactive means no such curve, though single readings can be large; an effect the other way counts as inactive or inconclusive. Unless noted, on the % scale 0 is the no-effect control and ±100 the full control effect.

SMILES | ELG1 repair inh | DT40 TDP1 CPT | DT40 TDP1 no CPT | HT1080 IDH1KD tx | HT1080NT lethal | IL-1B inflam inh
CN1CCN(c2ccc(S(=O)(=O)N3CCOCC3)cc2NC(=O)COc2ccc(F)cc2Cl)CC1 | 4% | 26µM* | u | 13% | 1% | -13
O=C(C[n+]1ccc(Cl)c2ccc(Cl)cc21)c1ccc(F)cc1 | x | 10µM* | 3.5µM* | x | x | x
O=[N+]([O-])c1ccc2nc(C(O)C(O)c3nc4ccc([N+](=O)[O-])cc4[nH]3)[nH]c2c1 (stereo unspecified) | 1% | -17% | -27% | -9% | -4% | 21
COC(=O)N/N=C/c1ccc([N+](=O)[O-])s1 | u | 13µM* | 15µM* | u | -1% | -17
Cn1c(-c2ccccc2)cc(=O)n1-c1ccccc1 | x | -25% | u | 15% | 15% | u
CC(C)c1cnc2c(c1SCC(=O)NC(C)(C)C)c(=O)n(C)c(=O)n2C | x | 4% | -18% | x | x | x
Cc1ccc(-c2nc(C#N)c(N3CCC(C)CC3)o2)cc1 | 16% | u | u | 3% | 10% | -18
Cc1cnc(SCC2CCCO2)nc1C1CCCN(C(=O)c2ccc(S(N)(=O)=O)cc2)C1 (stereo unspecified) | x | 6% | u | x | x | x
COc1cc(CN2CCC3(CC2)c2ccccc2[C@@H](NC(=O)c2ccccc2OC)[C@@H]3O)ccc1F | x | -12%[9.04 µM] | 18µM* | x | x | x
CC(C)CNC(=O)COC(=O)c1c2c(nc3ccccc13)/C(=C/c1cccs1)CC2 | u | u | 26µM* | u | -8% | 4
CCC(=O)NC(c1ccc(OC)c(OC)c1)c1cc(Cl)c2cccnc2c1O (stereo unspecified) | u | 4.1µM* | 4.6µM* | u | u | -5
CCCc1c(Cc2cccc(F)c2)ncn1Cc1cccc(-c2ccccc2)c1 | x | 3.3µM* | 3.7µM* | u | u | x
CC1(C)CC(=O)C=C(c2ccc(COC(=O)c3cccc(C(F)(F)F)c3)cc2)C1=O | x | u | u | 12% | 16% | 22
Cc1ccc(CNC(=O)CSc2nc3ccsc3c(=O)n2Cc2ccccn2)cc1 | 22% | -1% | -14% | 0% | 5% | 1
COCCN(C(=O)c1ccc(N2C(=O)c3ccccc3C2=O)cc1)c1c(N)n(CC(C)C)c(=O)[nH]c1=O | 2% | -3% | -3% | 3% | 7% | 4
O=C1/C(=C/c2cccc([N+](=O)[O-])c2)CCc2ccccc21 | -17% | u | 15µM* | u | u | -121*
CN1CCN(C(=O)C[C@@H]2CC[C@@H]3[C@H](COC[C@@H](O)CN3Cc3cccc(Cl)c3)O2)CC1 | x | -24% | -20% | 14% | 17% | 12
COc1cccc(C(=O)N2CCN(Cc3cc(Br)ccc3OC)CC2)c1 | -26% | u | u | -14% | -22% | -51*
CCCn1nc(C(=O)Nc2ccc(N3CCOCC3)cc2)c2ccccc2c1=O | u | -18% | -13% | -4% | 5% | -9
Cc1nn(C)c(C)c1S(=O)(=O)N(CC(=O)NCCc1ccc(Cl)cc1)c1ccc(C(C)C)cc1 | x | 16µM* | 15µM* | x | x | x
CCC(c1nnnn1C1CCCC1)N1CCN(Cc2ccccc2)CC1 (stereo unspecified) | -9% | -6% | -20% | -3% | -8% | -3
CC(C)c1ccc(NC(=S)Nc2ccc(OC(F)(F)F)cc2)cc1 | -8% | 18µM* | 23µM* | 8% | 0% | -7
COc1ccccc1NC(=O)CCc1nnc2ccc(N3CCN(C)CC3)nn12 | 23% | -13% | 18% | 10% | 1% | -8
COc1ccc(NC(=S)NCCc2c(C)[nH]c3ccc(OC)cc23)cc1 | u | u | u | 5% | 7% | -52*
Cc1cc(SCc2ccccc2)nc(=O)[nH]1 | 9% | -3% | 4% | 11% | 11% | -3
SMILES | ELG1 repair inh | DT40 TDP1 CPT | DT40 TDP1 no CPT | HT1080 IDH1KD tx | HT1080NT lethal | IL-1B inflam inh
CC(C)=CCCC(C)NC(=O)NC1CCCCC1 (stereo unspecified) | u | u | 16µM* | 0% | -3% | 5
OC(c1ccccc1)(c1ccccc1)C1CCN(CCCOc2ccccc2Cl)CC1 | x | 21µM* | 16µM* | u | 21µM* | u
CCCCCCc1ccc(N2C[C@H](CCCCC)[C@@H](CC(=O)NCc3ccccc3)C2=O)cc1 | -3% | 14µM* | 18µM* | 4% | 16% | -13
CC(C)C1C(=O)N(Cc2cn(CC3CCCCC3)nn2)CCS(=O)(=O)N1Cc1ccc(-c2ccc(F)nc2)cc1 (stereo unspecified) | x | u | 13µM* | u | u | u
O=C(Nc1c(F)cc(F)cc1Br)c1cc(S(=O)(=O)N2CCN(c3ccccn3)CC2)ccc1F | u | u | 26µM* | -4% | -6% | -26
CCOC(=O)c1c(C)[nH]c(C(=O)OCC(=O)NCCc2ccc(OCC)c(OCC)c2)c1C | u | 6.5µM* | 5.2µM* | u | -12% | -6
Cc1ccccc1N=C1SCC(=O)N1Cc1ccccc1 | 5% | -2% | -3% | 3% | 9% | -1
CN(Cc1nccn1C)C(=O)c1cc(COc2ccc3ncccc3c2)on1 | u | -42% | 18µM* | -16% | -14% | -4
COc1ccc(N2CCN(C(=O)c3ccc(CNS(=O)(=O)c4ccc(C)cc4)cc3)CC2)cc1 | -13% | u | 12µM* | u | -28% | u
Cc1ccc(S(=O)(=O)N2CCN(CC(=O)Nc3ccccc3C(=O)NC3CC3)CC2)cc1 | -13% | u | u | 9% | 5% | 2
Cc1ccc(Nc2c(-c3ccc(N4CCOCC4)cc3)nc3cccc(C)n23)cc1 | x | 23µM* | 23µM* | x | x | x
O=P(C(=S)Nc1ccccc1Cl)(c1ccccc1)c1ccccc1 | x | 9.2µM* | 15µM* | -12% | -6% | 25
CCOc1c2ccc(C(=O)NCc3ccc(C)cc3)cc2nn1CC | 9% | 9% | 4% | 16% | 4% | -24

Screening results from PubChem BioAssay.
